Results filed as inconclusive are left out. The source made the active and inactive calls. The call rests on the fitted dose curve; in most records, active means well fitted cell-killing curve with a large enough effect; inconclusive means small, poorly fitted or top-dose-only effect, or effect the other way; inactive means no such curve, though single readings can be large or run the other way.
Assay: Quantitative High-Throughput drug screen in 47 multiple myeloma cell lines against the NCATS MIPE library collection: MM1R_ATCC cell viability assay (AID 1918981); further: nearly all actives have a fitted effect of over 35% in size
Settings: MM1R multiple myeloma cells, CellTiter-Glo viability, 48 h; series mostly up to 45.8 µM
Text: PI: Beverly A. Mock Ph.D.
Laboratory of Cancer Biology and Genetics,
Center for Cancer Research, National Cancer Institute,
National Institute of Health, Bethesda, Maryland
Drug resistance and disease progression are common in multiple myeloma (MM) patients, underscoring the need for new therapeutic combinations. […] We hypothesized that effective combinations would reduce MYC expression and enhance p16 activity. […] These preclinical data identify potentially useful drug combinations for evaluation in drug-resistant MM and reveal potential mechanisms of combined drug sensitivity.
Described herein is the primary MIPE qHTS used to cherrypick compounds. Validated compounds were then further tested for potential synergistic activiy.
[1] Peat TJ, Gaikwad SM, Dubois W, Gyabaah-Kessie N, Zhang S, Gorjifard S, Phyo Z, Andres M, Hughitt VK, Simpson RM, Miller MA, Girvin AT, Taylor A, Williams D, D'Antonio N, Zhang Y, Rajagopalan A, Flietner E, Wilson K, Zhang X, Shinn P, Klumpp-Thomas C, McKnight C, Itkin Z, Chen L, Kazandijian D, Zhang J, Michalowski AM, Simmons JK, Keats J, Thomas CJ, Mock BA. Drug combinations identified by high-throughput screening promote cell cycle transition and upregulate Smad pathways in myeloma. Cancer Lett. 2023 Aug 1;568:216284. doi: 10.1016/j.canlet.2023.216284. Epub 2023 Jun 24. PMID: 37356470; PMCID: PMC10408729.
SEQUENCE No. (e.g., 1, 2, 3, etc.); […] (e.g., Cells, Incubation, Reagent, etc.); VALUE and DESCRIPTION.
1; Cells; 5 uL; white, solid bottom 1536-well Greiner assay plate.
2; Compounds; 23 nL; Kalypsis pin tool (Wako USA) equipped with a 1536-well pin head to transfer to the assay plates.
3; Incubation; 48 hours; 37C incubation.
4; Reagent;5uL; CellTiter Glo (Promega).
5; Detector; 425V; Luminescence; Viewlux PerkinElmer.
NOTES (numbers refer to Sequence numbers above)
1. The cell-based screening methods employed in this study were like those previously published. Briefly, the corresponding myeloma cell lines were screened in 1,536-well plates with 500 cells, 5-uL per well for inhibition of cell viability (assessed by measuring ATP levels with CellTiterGlo).
2. NCATS MIPE 4.0 library of approved and investigational drugs were added using the Kalypsis pin tool. Wells treated with DMSO only for 100% viability and media only for 0% viability were used as controls.
3. The assay plates were covered and incubated for 48 hours in a 37C, 5% CO2 incubator with controlled humidity.
4. After 48 hours, CellTilter-GloTM luminescent substrate mix (Promega) reagent was added to the assay plate and plates we incubated for 5 min at room temperature.
5. Signal was measured as median relative luminescence units on a ViewLux (PerkinElmer) multiplate reader.
[1] Heske CM, Davis MI, Baumgart JT, Wilson K, Gormally MV, Chen L, Zhang X, Ceribelli M, Duveau DY, Guha R, Ferrer M, Arnaldez FI, Ji J, Tran HL, Zhang Y, Mendoza A, Helman LJ, Thomas CJ. Matrix Screen Identifies Synergistic Combination of PARP Inhibitors and Nicotinamide Phosphoribosyltransferase (NAMPT) Inhibitors in Ewing Sarcoma. Clin Cancer Res. 2017 Dec 1;23(23):7301-7311. doi: 10.1158/1078-0432.CCR-17-1121. Epub 2017 Sep 12. PMID: 28899971; PMCID: PMC6636827.
With `NC1(Cc2ccc(Cl)cc2)CCN(c2ncnc3[nH]ccc23)CC1` the Potency was 5.9 µM (active).
In the case of `O=C(c1ccc(Nc2nccc(-c3cc4ccccc4s3)n2)cc1)N1CCC(N2CCCC2)CC1`, the Potency is reported as 16.6 µM (active).
For `Cc1cc(C(=O)N2CCN(c3cccc(Cl)c3)CC2)n(-c2ccccc2)n1`, the Potency was 9.35 µM (active).
With `CCCCCN(CCC12CC3CC(CC(C3)C1)C2)C(=O)NCCCc1ccncc1` the Potency was 23.5 µM (active).
With `COc1ccc(CC2SC(=O)NC2=O)cc1C(=O)NCc1ccc(C(F)(F)F)cc1` (stereo not given) the Potency was “inactive”.
In the case of `Cc1ccc(NC(=O)C2(c3ccc4c(c3)OC(F)(F)O4)CC2)nc1-c1cccc(C(=O)O)c1`, the Potency is reported as 0.059 µM (active).
For `O=c1[nH]c(=O)n(C2CCCO2)cc1F` (stereo not given), the Potency was “inactive”.
In the case of `COc1cc(-c2nn(C3CCC(N4CCN(C(C)=O)CC4)CC3)c3ncnc(N)c23)ccc1NC(=O)c1cc2ccccc2n1C` (stereo not given), the Potency is reported as 5.9 µM (active).
In the case of `CCn1nnc2c(N3CCOCC3)nc(-c3ccc(NC(=O)Nc4ccc(C(=O)N5CCN(C)CC5)cc4)cc3)nc21`, the Potency is reported as 0.0469 µM (active).
With `O=c1c2ccccc2nc2n1CCc1c-2[nH]c2ccccc12` the Potency was “inactive”.
For `O=C(C=Cc1c(C(=O)O)[nH]c2cc(Cl)cc(Cl)c12)Nc1ccccc1`, the Potency was “inactive”.
In the case of `N#CCNC(=O)c1ccc(-c2ccnc(Nc3ccc(N4CCOCC4)cc3)n2)cc1`, the Potency is reported as 9.35 µM (active).
For `O=C(O)c1ccc2cc(-c3ccc(O)c(C45CC6CC(CC(C6)C4)C5)c3)ccc2c1`, the Potency was 0.662 µM (active).
With `Cc1cc(Nc2nc(N[C@@H](C)c3ccc(F)cc3)c(C#N)cc2F)n[nH]1` the Potency was 3.32 µM (active).
In the case of `CC(C)c1ccccc1Cc1cc(C(=O)Nc2ccc(S(=O)(=O)c3ccccc3C(C)(C)C)cc2)c(O)c(O)c1O`, the Potency is reported as 10.5 µM (active).
For `CC[C@@H]1C(=O)N(C)c2cnc(Nc3ccc(C(=O)NC4CCC(N5CCN(CC6CC6)CC5)CC4)cc3OC)nc2N1C(C)C` (stereo not given in full), the Potency was 1.87 µM (active).
In the case of `c1cc(-c2cnn3cc(-c4ccc(OCCN5CCCCC5)cc4)cnc23)ccn1`, the Potency is reported as 18.7 µM (active).
For `COc1cc2c(Oc3ccc4[nH]c(C)cc4c3F)ncnc2cc1OCCCN1CCCC1`, the Potency was 26.4 µM (active).
For `O=C(c1cncc(Br)c1)N1CCC(N2CCCC2)CC1`, the Potency was “inactive”.
In the case of `CC(C)c1ccc(Cn2ccc3c4c(N)nc(NC5CC5)nc4ccc32)cc1`, the Potency is reported as 9.35 µM (active).
In the case of `Cc1cc(CN2CCN(c3c(Br)cnc4nc(-c5ccc(N6CCN(C)CC6)cc5)[nH]c34)CC2)no1`, the Potency is reported as 13.2 µM (active).
With `COc1cc2nccc(Oc3ccc(NC(=O)C4(C(=O)Nc5ccc(F)cc5)CC4)cc3)c2cc1OC` the Potency was 1.87 µM (active).
For `OCc1ccc(-c2ccc(-c3ccc(CO)s3)o2)s1`, the Potency was 3.72 µM (active).
For `O=C(O)c1ccc2c(c1)nc(Nc1cccc(Cl)c1)c1ccncc12`, the Potency was 10.5 µM (active).
With `CN(c1ncccc1CNc1nc(Nc2ccc3c(c2)CC(=O)N3)ncc1C(F)(F)F)S(C)(=O)=O` the Potency was 6.62 µM (active).
With `COc1ccc2c(c1)CC[C@@H](CN(C)CC(=O)O)[C@H]2c1ccccc1` the Potency was 3.72 µM (active).
With `Nc1ccccc1NC(=O)c1ccc(CNc2nccc(-c3cccnc3)n2)cc1` the Potency was 0.743 µM (active).
With `CC(C)c1noc(N2CCC(COc3ccc(-c4ccc(S(C)(=O)=O)cc4)nc3)CC2)n1` the Potency was 13.2 µM (active).
For `COc1cc2c(cc1-c1c(C)noc1C)ncc1[nH]c(=O)n([C@H](C)c3ccccn3)c12`, the Potency was 3.32 µM (active).
With `CC(C)(C)c1cnc(CSc2cnc(NC(=O)C3CCNCC3)s2)o1` the Potency was 0.105 µM (active).
For `CCCNC(=O)Nc1ccc(Oc2ncnc3cc(OC)c(OC)cc23)cc1Cl`, the Potency was “inactive”.
In the case of `C1=CCOCc2cc(ccc2OCCN2CCCC2)Nc2nccc(n2)-c2cccc(c2)OCC1`, the Potency is reported as 2.64 µM (active).
With `O=C(Nc1cn[nH]c1-c1nc2ccc(CN3CCOCC3)cc2[nH]1)NC1CC1` the Potency was 2.96 µM (active).
In the case of `Cc1nc(Nc2n[nH]c3c2CN(C(=O)N[C@H](CN(C)C)c2ccccc2)C3(C)C)c2sccc2n1`, the Potency is reported as 1.05 µM (active).
For `C[C@@H](Oc1cc(-c2cnn(C3CCNCC3)c2)cnc1N)c1c(Cl)ccc(F)c1Cl`, the Potency was 14.8 µM (active).
In the case of `COc1cc(C)c(Sc2cnc(NC(=O)c3ccc(CNC(C)C(C)C)cc3)s2)cc1C(=O)N1CCN(C(C)=O)CC1` (stereo not given), the Potency is reported as 14.8 µM (active).
For `Clc1cccc(-n2nnnc2NCc2ccccc2Oc2ccccn2)c1Cl`, the Potency was “inactive”.
In the case of `C1Cc2[nH]nc(-c3nn[nH]n3)c2C1`, the Potency is reported as “inactive”.
With `CCn1cc(-c2ccnc3[nH]c(-c4cccc(CN(C)C)c4)cc23)c(-c2ccc(NC(=O)N(C)C)cc2)n1` the Potency was 20.9 µM (active).
In the case of `Cc1ccc2nc(NC(=O)CSc3nc4c(c(=O)n3-c3ccccc3)SCC4)sc2c1`, the Potency is reported as 16.6 µM (active).

Source: PubChem BioAssay (NCATS)
Potency means the concentration at half of the fitted maximal effect.
